From PubChem BioAssay
An excerpt weighted towards active compounds, which were near 11% of everything screened.
IMPase inh: membrane-permeable compound that blocks inositol monophosphatase. inhibition (IP1 accumulation), % at 46.1 µM. P97697. 120,000 tested, under 10 active. CHO-M1 cells, IP1 accumulation, HTRF TR-FRET ratio. AID 901; active = well fitted curve in the direction sought with a large enough effect in the signal ratio, not every such curve was filed as active; inconclusive = small, poorly fitted or top-dose-only effect, or a change in a side signal; inactive = no such curve, though single readings can be large or run the other way; the % refers to the signal ratio;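 note: cells stimulated with carbachol in lithium chloride buffer; higher means more IMPase inhibition seen as more IP1 and lower FRET ratio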
Target sequence (P97697 whole entry, looked up): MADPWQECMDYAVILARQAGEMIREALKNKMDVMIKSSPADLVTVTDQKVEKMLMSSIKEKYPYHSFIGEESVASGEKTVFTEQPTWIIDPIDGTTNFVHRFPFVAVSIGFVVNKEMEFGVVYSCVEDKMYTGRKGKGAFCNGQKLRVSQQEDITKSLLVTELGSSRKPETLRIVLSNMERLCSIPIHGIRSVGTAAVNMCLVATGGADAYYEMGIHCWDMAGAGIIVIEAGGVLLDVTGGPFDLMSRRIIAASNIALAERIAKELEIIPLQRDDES
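In this qHTS, compounds (final up to 46 uM) act on CHO-M1 cells that are then activated through the M1 receptor with carbachol, in pH 7.4 buffer containing 50 mM LiCl, for 30 min. IP1 accumulation is quantified by the IP-One immunoassay.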
ALOX12 inhib: blocks human 12-lipoxygenase activity; purified 12-hLO, xylenol orange hydroperoxide absorbance; P18054; Potency, µM (doses to about 57.1 µM), usual class: inhibitors; 0.12% of 150,000 active; AID 1452; note: nearly all actives have a fitted effect of over 55% in size
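Lipoxygenase turnover measured by absorbance at 573 and 405 nm after Fe-XO development. Human 12hLO 150 nM, arachidonate 40 uM, pH 7.0 Hepes buffer with detergent; 15 min compound preincubation, 30 min reaction.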
HPGD inh: HPGD (human) dehydrogenase inhibition | P15428 | purified HPGD, NADH fluorescence kinetic, PGE2 substrate | Potency, µM, hits mostly inhibitors | 4.3% of 150,000 active; active = well fitted inhibition curve with a large enough effect, not every such curve was filed as active; inconclusive = small, poorly fitted or top-dose-only effect, or another doubt; inactive = no such curve, though single readings can be large or run the other way
Target sequence (P15428 whole entry, looked up): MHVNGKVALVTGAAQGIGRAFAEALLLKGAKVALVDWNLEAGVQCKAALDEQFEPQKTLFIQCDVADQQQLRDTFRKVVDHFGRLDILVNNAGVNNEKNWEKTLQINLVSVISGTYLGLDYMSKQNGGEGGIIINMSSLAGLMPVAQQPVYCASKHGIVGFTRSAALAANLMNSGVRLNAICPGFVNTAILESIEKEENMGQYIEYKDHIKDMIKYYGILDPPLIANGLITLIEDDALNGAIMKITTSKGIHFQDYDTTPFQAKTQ
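20 nM HPGD preincubated 15 min at room temperature with compound in 50 mM Tris-HCl pH 8, 0.01% Tween 20. Started with 1 mM NAD+ and 30 uM prostaglandin E2; NADH fluorescence (360/450 nm) read 5 times over 30-s intervals, last minus first.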
ALDH1A1 inh: ALDH1A1 (human) enzyme inhibition; Potency, µM (series often up to 75.3 µM), hits mostly inhibitors; Purified ALDH1A1, NADH fluorescence, propionaldehyde substrate; 7.3% of 220,000 active; AID 1030; P00352; active = well fitted inhibition curve with a large enough effect, not every such curve was filed as active; inconclusive = small, poorly fitted or top-dose-only effect, or another doubt; inactive = no such curve, though single readings can be large or run the other way
IMPase Li cell: cell-permeable IMPase inhibitors with lithium potentiation | CHO-M1 cells, IP1 TR-FRET (IP-One), carbachol + lithium | Potency, µM (highest dose often 59.4 µM), usual class: inhibitors | 0.35% of 210,000 active | AID 1457;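 note: IP1 builds up when IMPase is blocked and the TR-FRET signal falls; nearly all actives have a fitted effect of over 50% in size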
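Steps: plate 2000 CHO-M1 cells per well and culture 16–30 h; add compound and lithium; incubate 30 min, 37C; add d2-IP1 tracer and Eu cryptate anti-IP1 antibody in lysis buffer; read after 10 min at room temperature.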
PNC assembly inh: blocks assembly of the perinucleolar compartment. PC3M PTB-GFP, PNC prevalence imaging, 16 h; hits give low values. activity change (PNC), negative = inhibition, % at 10 µM. 3.1% of 140,000 active;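 active = readout at or below -70, meaning at least 70% loss of cells showing the perinucleolar compartment, a nuclear body marking cancer cells; inconclusive = readout between -30 and a set limit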
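Read-out is percentage of cells bearing a perinucleolar compartment, from automated 20x imaging of fixed, Hoechst-stained PC3M PTB-GFP cells. Cells were seeded 4 h, then exposed 16 h to compound (23 nl of library stock) in duplicate plates.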
Numbers stand for hits; i = inactive; ? = inconclusive; nt = no result given; [ ] = dose if it differs, or a comment. Unless noted, calls come from the whole dose curve; as a rule, active = well fitted curve in the direction sought with a large enough effect; inconclusive = small, poorly fitted or top-dose-only effect, or another doubt; inactive = no such curve, though single readings can be large; an effect the other way counts as inactive or inconclusive.

SMILES	IMPase inh	ALOX12 inhib	HPGD inh	ALDH1A1 inh	IMPase Li cell	PNC assembly inh
CC(=O)N1CCC2(CCCN(C(c3ccccc3)c3ccccc3)C2)CC1	nt	i	i	i	i	nt
COC(=O)c1cc(=O)n(Cc2cccs2)c(=Nc2ccc(F)cc2)s1	nt	nt	nt	10µM	i	nt
CCOC(=O)CC(NC(=O)c1cc2cc(Cl)cc(Cl)c2oc1=O)c1cccc([N+](=O)[O-])c1 (configuration not stated)	i	i	i	i	i	?
Cc1oc(-c2ccccc2)nc1CS(=O)CC(=O)N1CCc2ccccc2C1 (configuration not stated)	i	i	?	25µM	i	i
[O-]/[N+](=C\c1ccc(F)cc1)c1ccccc1	i	i	i	20µM	i	i
COc1ccc(NC(=O)C(c2ccc(OC)cc2)N(C)C(=O)c2cnccn2)cc1 (configuration not stated)	i	i	?	?	i	i
O=C1ON=C(c2ccccc2)/C1=C/c1ccco1	nt	nt	nt	?	i	nt
O=C(N/N=C/c1sc(=O)n(-c2ccccc2)c1Cl)c1ccccc1	nt	i	i	15.8µM	i	i
O=C(NNC(=S)NC(=O)c1ccccc1[N+](=O)[O-])c1ccccc1	i	i	i	i	i	?
COC(=O)[C@@]1(Cc2ccc(OC)cc2)[C@H]2c3cc(C(=O)N4CCCC4)n(Cc4nc5ccccc5[nH]4)c3C[C@H]2CN1C(=O)c1ccccc1	nt	i	?	?	i	nt
O=C(c1cccs1)N1CCN(Cc2ccccc2)CC1	nt	i	i	i	i	-109
CCCCCn1c(=N)n(CC(O)COc2cccc(C)c2)c2ccccc21 (configuration not stated)	i	nt	nt	nt	nt	nt
Cc1cc(-n2c(C)cc(C(=S)N3CCOCC3)c2C)ccc1Br	nt	i	10µM	11µM	i	i
CCOC(=O)Cn1nnnc1CN(Cc1cccs1)Cc1cc2cc(C)ccc2[nH]c1=O	i	i	i	15.8µM	i	?
COc1cc(C2C=C(C34CC5CC(CC(C5)C3)C4)NC(=S)N2)cc(OC)c1OC (configuration not stated)	i	11.2µM	i	1.12µM	i	i
O=C(/C=C/c1ccc2c(c1)OCO2)Nc1c(C(=O)O)[nH]c2ccccc12	i	i	16µM	?	i	i
Brc1ccc(C2=N[C@@H](Cc3ccccc3)CO2)cc1	nt	i[0.00818 µM]	i	i	i	nt
O=C1c2ccccc2-c2n[nH]c3cccc1c23	i	i	i	3.16µM	i	nt
COc1cc(C(Nc2ccccn2)c2ccc3ccc(C)nc3c2O)cc(OC)c1O (configuration not stated)	i	?	?	i	i	i
COc1ccc(OCC2Cc3c(-c4ccccc4)nc4c(c3CO2)CN(CCOc2ccccc2)CC4)cc1 (configuration not stated)	nt	nt	nt	i[13.5 µM]	nt	nt
CCOC(=O)N1CCN(C(=O)CN(C2CCCCC2)S(=O)(=O)c2c(C)cc(C)cc2C)CC1	i	i	i	i	i	i
COC(=O)CNC(=O)CCc1nnc(C2(c3ccc(Cl)cc3)CCC2)o1	nt	nt	nt	8.9µM	i	nt
O=C(C1=C(O)C(=O)N(CCc2ccccc2)C1c1cccnc1)c1ccco1 (configuration not stated)	?	i	i	18µM	4.5µM	i
Cc1ccccc1C(=O)Nc1sc(C)c(C)c1C(=O)c1ccccc1	i	i	32µM	?	i	i
CC(=O)c1c(C)[nH]c(C2=NNC(=NC(C)(C)C)SC2)c1C	nt	nt	nt	11µM	i	nt
SMILES	IMPase inh	ALOX12 inhib	HPGD inh	ALDH1A1 inh	IMPase Li cell	PNC assembly inh
N#CC1=C(N)NC(SCC(=O)Nc2ccccc2)=C(C#N)C12CCCCC2	i	i	i	25µM	i	i
C/C(=N/Nc1ccc2ccccc2n1)c1ccccc1O	nt	i[11.4 µM]	i	i[13.5 µM]	i	nt
COC(=O)c1cccc(C23CC4(C2)[C@H](CN(C)[C@@H]4c2ccccc2)C3c2ccc(Cl)nc2)c1 (some centres not stated)	nt	i	i	i	i	nt
CC1CCCCC1NCC#CCOc1ccc(Cl)cc1 (configuration not stated)	nt	nt	nt	i	i	nt
CC(C)(Oc1ccc([C@@H]2CC2(Cl)Cl)cc1)C(=O)O	i	i	i	i	i	nt
O=C(COc1ccc(Br)cc1Br)NC(=S)N1CCCc2ccccc21	i	i	i	11µM	i	i
Cc1ccc(NC(c2cccc(Cl)c2)c2nnc(-c3ccccc3)o2)cc1F (configuration not stated)	i	nt	nt	nt	nt	nt
CC(C)(C)c1ccc(/C=C/C(=O)Nc2ccc3c(c2)OCCO3)cc1	nt	i	i	i	i	nt
COc1ccc(/C=N/NS(=O)(=O)c2ccc(C)cc2)cc1OC(=O)c1ccc(C)cc1	i	i	i	?	i	i
NC(=S)N/N=C\c1ccc(-c2cccc(Cl)c2Cl)o1	i	?	?	32µM	i	i
O=C(NC1CCCCCCC1)c1ccc2c(c1)OCO2	i	i	15.8µM	i	i	i
CCN1C(=O)/C(=C/c2cnn(CC)c2C)SC1=S	nt	i	i	2µM	i	i
COc1ccc(C2CC(=O)Oc3cc(C)c(Cl)cc32)cc1 (configuration not stated)	nt	i[0.00818 µM]	i	i	i	nt
Cc1cc(Cl)ccc1N=c1ssnc1Cl	i	i	4.47µM	1.26µM	i	i
Cn1c(=O)n(C)c2cc(N3CCOCC3)c(NS(=O)(=O)c3ccc(Br)cc3)cc21	i	nt	nt	nt	nt	nt
Cc1cc2ccccc2n1CCNC(=O)c1ccc(S(=O)(=O)N2CCOCC2)cc1	i	i	i	10µM	i	?
CN(Cc1nc(-c2cccnc2)no1)S(=O)(=O)c1ccccc1	i	i	i	?	i	?
COc1ccc(-c2nc3cnc(N(C)C)nc3n(C)c2=O)cc1	nt	nt	nt	?	i	nt
CN(C)C(=O)Nc1ccccc1CC[N+](=O)[O-]	nt	nt	nt	?	i	nt
CC(=O)NCc1ccc(C(=O)CCl)cc1	nt	nt	nt	0.355µM	i	nt
Cc1nn(C(=O)c2ccccc2)c(C)c1Sc1ccc(Cl)cc1	i	nt	nt	nt	nt	nt
CCOC(=O)C1CCN(CC(=O)Nc2cc(C)c3c(=O)oc4ccccc4c3n2)CC1	i	nt	nt	nt	nt	nt
